# According to PubChem BioAssay AID743060 (The Scripps Research Institute Molecular Screening Center, 2013):
# Test: T. brucei methionyl-tRNA synthetase enzyme inhibition – biochemical, radioactivity, round 1, late-stage follow-up (AID 743060)
# Conditions: purified enzyme, radiolabel aminoacylation, scintillation, 2 h; at 1 µM; stronger effect = higher value
row,SMILES,inhibition
1,O=C(Cn1cc(C(=O)c2ccco2)c2ccccc21)Nc1cccc(C(F)(F)F)c1,45.2%
2,COc1ccc(CNC(=O)CSc2nnc3c(n2)[nH]c2ccc(F)cc23)cc1,47.5%
3,COc1ccc(CCN(C(=S)Nc2ccccc2)C2CC(=O)N(c3ccc(Cl)cc3)C2=O)cc1 (stereo not given),92.7%
4,Cc1cccc2[nH]c(C3CCCN(C(=O)c4cccc5cccnc45)C3)nc12 (stereo not given),-3.03%
5,CC(=O)N(CCc1ccccc1)C1CC(=O)N(c2ccc(Cl)cc2)C1=O (stereo not given),-16.2%
6,Cc1cccc2[nH]c(CCN(C)C(=O)c3cccc(C4CCNC4)c3)nc12 (stereo not given),-7.8%
7,O=C(NCc1nc2ccccc2[nH]1)C1=C[C@@H](C2CC2)C[C@@H](OCc2ccc(CO)cc2)O1,52.8%
8,CCN(C(=O)Cn1cc(C(=O)C(=O)N2CCOCC2)c2ccccc21)c1ccccc1,-19.2%
9,Cc1ccc(CNC(=O)CSc2nnc3c(n2)[nH]c2ccc(C)cc23)cc1,76.3%
10,O=C(CSc1nnc2c(n1)[nH]c1ccc(Br)cc12)NCc1ccccc1,79.8%
11,O=C(NCc1nc2ccccc2[nH]1)C1=C[C@H](c2ccccc2)C[C@H](OCc2ccc(CO)cc2)O1,7.32%
12,O=C(Cn1cc(C(=O)COc2ccccc2)c2ccccc21)Nc1cccc(C(F)(F)F)c1,-5.73%
13,CC(=O)N(CCc1ccccc1)C1CC(=O)N(c2ccc(Br)cc2)C1=O (stereo not given),-12.2%
14,COc1ccccc1-n1c(SCC(=O)Nc2ccc(Cl)cc2)nc(O)c(Cc2ccccc2)c1=O,2.04%
15,O=C(Cn1cc(C(=O)C(=O)N2CCOCC2)c2ccccc21)Nc1cccc(C(F)(F)F)c1,87.5%
16,O=C(C[C@H]1C(=O)N(Cc2ccccc2)C[C@@H]1c1ccc(Br)cc1)Nc1ccc(Br)cc1,55.7%
17,CCCCn1c(CCNC(=O)c2ccc(F)cc2)nc2ccccc21,4.87%
18,CC(=O)c1ccc(N2CCN(C(=O)CCCn3c(=O)[nH]c4ccc(Br)cc4c3=O)CC2)cc1,68.1%

row,SMILES,inhibition
1,O=C(NCc1nc2ccccc2[nH]1)C1=C[C@@H](c2ccc(Br)cc2)C[C@@H](OCc2ccc(CO)cc2)O1,62.1%
2,COCCc1nc2ccc(C(=O)NCCc3nc4ccc(OC)cc4[nH]3)cc2o1,-1.44%
3,CCC(=O)c1cn(CC(=O)Nc2cccc(C(F)(F)F)c2)c2ccccc12,-3.8%
4,O=C(CCC(=O)Nc1cccc([N+](=O)[O-])c1)NN=Cc1cccs1,6.25%
5,O=C(NCCc1nc2ccccc2[nH]1)c1ccc(Cl)c([N+](=O)[O-])c1,89.8%
6,O=C(CC(=O)Nc1cccc(Cl)c1)NN=Cc1ccccc1,28.2%
7,O=C(Cn1cnc2ccccc21)Nc1cccc([N+](=O)[O-])c1,44.9%
8,Cc1cccc(C(=O)NCCc2nc3ccccc3n2CCOc2ccccc2)c1,1.66%
9,CNC(=S)N(CCc1ccccc1)C1CC(=O)N(c2ccc(Br)cc2)C1=O (stereo not given),96.6%
10,Cc1ccc(C(=O)NCCc2nc3ccccc3[nH]2)cc1[N+](=O)[O-],35.7%
11,O=C(Cn1cc(C(=O)C(=O)N2CCOCC2)c2ccccc21)NCC1CCCO1 (stereo not given),-3.8%
12,O=C1[C@@H]2Cc3c([nH]c4ccccc34)C(c3cccc([N+](=O)[O-])c3)N2C(=O)CN1CCCO (stereo not given in full),63.2%
13,CCN(CC)C(=O)C(=O)c1cn(CC(=O)N2CCCc3ccccc32)c2ccccc12,-9.56%
14,Clc1ccc(OCCSCc2nc3ccccc3[nH]2)cc1,-2.58%
15,COc1ccc(NC(=O)CSc2nnc3c4cc(C)ccc4n(C)c3n2)cc1,-3.06%
16,O=C(Cn1cc(C(=O)c2ccccc2)c2ccccc21)Nc1cccc(C(F)(F)F)c1,22%
17,Cc1cc2cc(C(=O)N3CCCC(c4nc5ccccc5[nH]4)C3)ccc2o1 (stereo not given),20.3%
